The record followed here is PubChem BioAssay (NCATS).

The target in assay [1] is Rap guanine nucleotide exchange factor 3 (Homo sapiens) (UniProt O95398). In words: Confirmatory qHTS for antagonist of cAMP-regulated guanine nucleotide exchange factor 3 (EPAC1) (AID 1645880). Note: nearly all actives have a fitted effect of over 55% in size. Note: potency is the fitted concentration of half-maximal effect. The method in brief: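 Released BODIPY-GDP fluoresces less than Rap1-bound BODIPY-GDP; the signal is followed at 480/540 nm at 5-min intervals over 30 min, after 5 min at room temperature. Reactions contain 100 nM EPAC1, 250 nM RAP1B-BODIPY-GDP and 50 uM GDP; results are normalized to ATA and DMSO.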
Chain of Rap guanine nucleotide exchange factor 3 (Homo sapiens) (O95398 whole entry, looked up): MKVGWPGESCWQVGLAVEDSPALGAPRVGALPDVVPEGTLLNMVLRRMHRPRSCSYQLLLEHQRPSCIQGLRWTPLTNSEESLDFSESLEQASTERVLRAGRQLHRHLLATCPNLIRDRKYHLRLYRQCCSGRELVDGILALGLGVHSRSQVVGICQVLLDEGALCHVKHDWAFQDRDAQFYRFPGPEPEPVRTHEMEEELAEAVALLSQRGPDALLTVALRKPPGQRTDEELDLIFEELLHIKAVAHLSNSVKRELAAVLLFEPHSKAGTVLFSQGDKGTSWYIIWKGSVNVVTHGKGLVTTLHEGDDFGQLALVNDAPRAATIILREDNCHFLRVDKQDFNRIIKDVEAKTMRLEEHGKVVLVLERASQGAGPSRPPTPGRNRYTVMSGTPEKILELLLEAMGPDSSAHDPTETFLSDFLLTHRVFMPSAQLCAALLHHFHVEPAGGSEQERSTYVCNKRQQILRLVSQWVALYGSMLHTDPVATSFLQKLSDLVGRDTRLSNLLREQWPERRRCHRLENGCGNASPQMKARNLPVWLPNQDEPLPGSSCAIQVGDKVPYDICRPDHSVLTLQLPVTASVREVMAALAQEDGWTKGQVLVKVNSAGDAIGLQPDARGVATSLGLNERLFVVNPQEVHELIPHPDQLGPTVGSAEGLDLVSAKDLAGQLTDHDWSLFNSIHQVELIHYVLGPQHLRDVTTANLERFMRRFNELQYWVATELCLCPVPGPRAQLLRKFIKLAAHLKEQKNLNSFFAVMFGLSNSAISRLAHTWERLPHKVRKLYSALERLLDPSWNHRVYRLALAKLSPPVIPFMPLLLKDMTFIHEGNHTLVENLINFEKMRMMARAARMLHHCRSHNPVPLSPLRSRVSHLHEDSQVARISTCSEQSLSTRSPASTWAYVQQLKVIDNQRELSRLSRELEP

Assay [2] shares this target. The assay can be described thus: Confirmatory qHTS for agonist of cAMP-regulated guanine nucleotide exchange factor 3 (EPAC1) (AID 1645881).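 Note: EPAC1 catalysed release of BODIPY-GDP from Rap1B seen as fluorescence loss; 100% = effect of cAMP agonist control; nearly all actives have a fitted effect of over 75% in size.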
The target in assay [3] is Rap guanine nucleotide exchange factor 4 (Homo sapiens) (UniProt Q8WZA2). In words: Confirmatory qHTS for agonist of cAMP-regulated guanine nucleotide exchange factor 4 (EPAC2) (AID 1645884).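 Note: nucleotide exchange releases bodipy-GDP from Rap1 and this lowers its fluorescence; % is set by controls: 0 for no effect and ±100 for the full control effect; nearly all actives have a fitted effect of over 65% in size.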
Chain of Rap guanine nucleotide exchange factor 4 (Homo sapiens) (Q8WZA2 whole entry, looked up): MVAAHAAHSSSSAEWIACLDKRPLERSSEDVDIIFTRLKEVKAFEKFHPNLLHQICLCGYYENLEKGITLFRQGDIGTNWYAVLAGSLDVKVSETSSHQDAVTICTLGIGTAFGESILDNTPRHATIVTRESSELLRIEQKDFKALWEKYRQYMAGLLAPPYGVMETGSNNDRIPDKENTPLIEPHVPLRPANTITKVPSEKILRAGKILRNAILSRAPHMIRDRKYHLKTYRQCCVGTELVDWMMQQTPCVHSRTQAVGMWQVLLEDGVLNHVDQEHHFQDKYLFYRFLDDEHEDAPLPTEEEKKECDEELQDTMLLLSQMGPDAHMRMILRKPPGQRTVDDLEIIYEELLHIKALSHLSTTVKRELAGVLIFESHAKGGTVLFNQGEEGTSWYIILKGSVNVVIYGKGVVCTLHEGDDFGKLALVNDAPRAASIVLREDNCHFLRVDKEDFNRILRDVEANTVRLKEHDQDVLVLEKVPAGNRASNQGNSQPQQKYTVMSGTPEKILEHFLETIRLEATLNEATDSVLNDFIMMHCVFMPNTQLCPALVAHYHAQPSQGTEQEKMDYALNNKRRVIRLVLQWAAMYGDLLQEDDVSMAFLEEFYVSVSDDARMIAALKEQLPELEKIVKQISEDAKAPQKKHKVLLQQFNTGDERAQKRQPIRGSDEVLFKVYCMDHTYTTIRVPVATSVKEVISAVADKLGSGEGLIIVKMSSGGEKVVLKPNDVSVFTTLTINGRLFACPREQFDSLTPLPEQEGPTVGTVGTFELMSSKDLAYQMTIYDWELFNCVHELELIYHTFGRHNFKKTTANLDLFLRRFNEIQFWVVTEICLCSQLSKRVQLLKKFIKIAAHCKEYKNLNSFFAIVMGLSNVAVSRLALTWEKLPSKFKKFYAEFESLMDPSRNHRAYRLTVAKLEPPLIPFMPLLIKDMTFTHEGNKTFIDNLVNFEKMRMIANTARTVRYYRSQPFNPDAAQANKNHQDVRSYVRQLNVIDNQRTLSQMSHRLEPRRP
For assay [4] the target is unchanged. The assay can be described thus: Confirmatory qHTS for antagonist of cAMP-regulated guanine nucleotide exchange factor 4 (EPAC2) (AID 1645885). For activity change, negative = inhibition: % is set by controls: 0 for no effect and ±100 for the full control effect. Note: nearly all actives have a fitted effect of over 25% in size. Note: potency is the fitted concentration of half-maximal effect. On the technique in general: qHTS replaces the single test concentration by a dilution series.
Assay [5] addresses Rap guanine nucleotide exchange factor 3 (Homo sapiens) (UniProt O95398). The assay can be described thus: Counterscreen qHTS for antagonist of cAMP-regulated guanine nucleotide exchange factor 3 (EPAC1) (AID 1645888). Note: % of control where 0% means no effect. The method in brief: (§1)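 Rap1B-BODIPY-GDP 250 nM + GDP 50 uM; cpds 7-pt, final 9.74 nM–152 uM (activator mode) or from 7.32 nM upwards (inhibitor mode); RT; FI 480/540 nm at 5 and 30 min, then ± cAMP, reread.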
For orientation: A counterscreen serves to expose hits that act by an unwanted route or on another target.

The target is the same in assay [6]. The assay can be described thus: Counterscreen qHTS for agonist of cAMP-regulated guanine nucleotide exchange factor 3 (EPAC1) (AID 1645889). Note: % of control where 0% means no effect; nearly all actives have a fitted effect of over 40% in size. The method in brief:
as §1

Inconclusive results are not listed. A number with no mark means an inactive call. The source made the active and inactive calls. Calls come from the whole dose curve; as a rule, active = well fitted curve in the direction sought with a large enough effect; inconclusive = small, poorly fitted or top-dose-only effect, or another doubt; inactive = no such curve, though single readings can be large; an effect the other way counts as inactive or inconclusive.

Take `Cc1ccc2[nH]cc(C(c3ccccc3)c3cccs3)c2c1` (stereo unspecified): the Potency entry in assay [1], in assay [2], in assay [3], in assay [5] and in assay [6] was “inactive” in each case. Also, the outcome in assay [4] was “inactive [at 12.7 µM]”.
For `COc1cnc(-c2ccccn2)nc1Oc1c(C)cccc1C`, the Potency entry in assay [1], in assay [2], in assay [3], in assay [4], in assay [5] and in assay [6] was “inactive” in each case.
As to `COc1ccccc1OCCCSc1nc(-c2ccc(C(C)(C)C)cc2)nc2cc(=O)[nH]n12`, the Potency in assay [1] was 67.5 µM (active). The Potency entry in assay [2], in assay [3], in assay [4], in assay [5] and in assay [6] was “inactive” each time.
Take `CN(CCc1ccccn1)C(=O)Nc1ccc(F)cc1`: the Potency entry in assay [1], in assay [2], in assay [3], in assay [4], in assay [5] and in assay [6] was “inactive” each time.
Turning to `O=C(OCc1c(-c2ccccc2)ncc2ccccc12)c1ccccc1C(F)(F)F`, the Potency result in assay [1], in assay [2], in assay [3], in assay [4], in assay [5] and in assay [6] was “inactive” each time.
With `Cc1cccc(NC(=S)NC(=O)c2oc3ccccc3c2C)n1`, the Potency result in assay [1], in assay [2], in assay [3], in assay [4], in assay [5] and in assay [6] was “inactive” each time.
Turning to `O=C(c1ccc(Br)o1)N1CCN(c2ccc3nnc(-c4ccc(F)cc4)n3n2)CC1`, the Potency result in assay [1], in assay [2] and in assay [4] was “inactive” throughout. For the same molecule, the activation in assay [3] was -1.27% [at 17.1 µM, percent relative to cAMP agonist control]; in assay [6], 25.2% [at 30.8 µM]. Besides, the activity change, negative = inhibition in assay [5] was -4.8% [at 30.8 µM].
Consider `COc1ccc(-c2oc3cccnc3c2C#CCO)cc1`, for which the Potency entry in assay [1], in assay [2], in assay [3], in assay [4], in assay [5] and in assay [6] was “inactive” each time.
Consider `CCc1ccccc1N(CC(=O)NCCc1ccccc1)C(=O)CCC(=O)Nc1ccccn1`, for which the Potency result in assay [1], in assay [2], in assay [3], in assay [4], in assay [5] and in assay [6] was “inactive” each time.
For the molecule `CN[C@@H](CO)C(=O)NC[C@H]1O[C@@H](n2cnc3c(N)ncnc32)[C@H](O)[C@@H]1O`, the Potency entry in assay [1], in assay [2], in assay [3], in assay [4], in assay [5] and in assay [6] was “inactive” in each case.
For `CCc1ccc(-c2nc(CS(=O)CC(=O)NCc3cccnc3)c(C)o2)cc1` (stereo unspecified), the Potency result in assay [1], in assay [2], in assay [3], in assay [4], in assay [5] and in assay [6] was “inactive” in each case.
With `O=C(O)c1cccc(NC(=O)c2cn(-c3ccccc3)nc2-c2cc3ccccc3o2)c1`, the Potency in assay [1] was 50.1 µM (active). Moreover, the Potency entry in assay [2] and in assay [4] was “inactive” each time. For the same molecule, the activation in assay [3] is 0.161% [at 17.1 µM, percent relative to cAMP agonist control]; in assay [6] it was 16.8% [at 30.8 µM]. Further, the activity change, negative = inhibition in assay [5] was -4.75% [at 30.8 µM].
As for `Cn1c(COc2ccc(Cl)cc2)nc2ccccc2c1=O`, the Potency in assay [1] is 25.1 µM (active). Moreover, the Potency entry in assay [2] and in assay [4] was “inactive” throughout. Moreover, the activation was 4.13% [at 17.1 µM, percent relative to cAMP agonist control] in assay [3] and 5.9% [at 30.8 µM] in assay [6]. For the same molecule, the activity change, negative = inhibition in assay [5] was 1.04% [at 30.8 µM].
`Cn1cc(C(=O)N/N=C/C2=C(N3CCOCC3)C(=C\c3ccccc3)/CC2)ccc1=O`: the Potency result in assay [1], in assay [2] and in assay [4] was “inactive” in each case. Moreover, the activation was -0.586% [at 17.1 µM, percent relative to cAMP agonist control] in assay [3] and 5.8% [at 30.8 µM] in assay [6]. For the same molecule, in assay [5], the activity change, negative = inhibition was -15% [at 30.8 µM].
For `COc1ccc(N2CCN(C(=O)c3cc(C)on3)CC2)cc1`, the Potency entry in assay [1], in assay [2], in assay [3], in assay [4], in assay [5] and in assay [6] was “inactive” each time.
Turning to `O=C(NCCS(=O)(=O)N1CCN(c2cccc(Cl)c2)CC1)c1ccc2c(c1)OCO2`, the Potency entry in assay [1], in assay [2], in assay [3], in assay [4], in assay [5] and in assay [6] was “inactive” each time.
As to `CC(=O)C1=C(c2ccc(C)cc2)N(C(C)=O)n2c(nnc2C2CCCCC2)S1`, the Potency entry in assay [1], in assay [2], in assay [3], in assay [4], in assay [5] and in assay [6] was “inactive” in each case.
As for `CC(C)(C)c1ccc(CC(=O)N2CCC2(C)C(=O)NS(=O)(=O)c2ccccc2)cc1` (stereo unspecified), the Potency result in assay [1], in assay [2] and in assay [4] was “inactive” throughout. Moreover, the activation in assay [3] is 0.17% [at 17.1 µM, percent relative to cAMP agonist control]; in assay [6] it was 19.6% [at 30.8 µM]. The activity change, negative = inhibition in assay [5] is -2% [at 30.8 µM].
As for `COc1ccc(CC(=O)Nc2nc(-c3cccnc3)cs2)cc1`, the Potency entry in assay [1], in assay [2] and in assay [4] was “inactive” in each case. Also, the activation in assay [3] was 15.1% [at 17.1 µM, percent relative to cAMP agonist control]; in assay [6] it was -9.76% [at 30.8 µM]. Besides, in assay [5], the activity change, negative = inhibition was -4.63% [at 30.8 µM].
With `COc1ccc(NC(=O)Cn2cnc3sc(C)c(S(=O)(=O)N4CCOCC4)c3c2=O)c(OC)c1`, the Potency result in assay [1], in assay [2] and in assay [4] was “inactive” in each case. For the same molecule, the activation in assay [3] was -0.644% [at 17.1 µM, percent relative to cAMP agonist control]; in assay [6], 3.18% [at 30.8 µM]. The activity change, negative = inhibition in assay [5] is -23.9% [at 30.8 µM].
As to `COc1ccc(CCNC(=O)CCc2nc3sc4c(c3c(=O)[nH]2)CCCC4)cc1`, the values for the Potency in assay [1] and in assay [4] were 84.9 µM (active) and 4.78 µM (active), respectively. Moreover, the Potency result in assay [2], in assay [3], in assay [5] and in assay [6] was “inactive” in each case.
